Measurements taken from PubChem BioAssay (Tox21).
A number with no mark means an inactive call. Inconclusive results are not listed. Where a call stands in place of a potency, no number is given. Calls of active or inactive are those of the source. Unless noted, the call rests on the fitted dose curve.

Legend:
[1] = Nuclear factor erythroid 2-related factor 2/antioxidant responsive element (Nrf2/ARE) small molecule agonists: qHTS cell viability counter screen in human keratinocytes (AID 1919968; active means well fitted curve in the direction sought with a large enough effect in the repeat runs; an effect the other way counts as inactive or inconclusive; further: nearly all actives have a fitted effect of over 55% in size; further: potency means the concentration at half of the fitted maximal effect)
Outline: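 After a 5 h attachment period, ARE-reporter keratinocytes were dosed with compounds in DMSO and then cultured 23 h at 37 C. Cell viability came from CellTiter-Fluor signal read after a further 1 h.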

[2] = Nuclear factor erythroid 2-related factor 2/antioxidant responsive element (Nrf2/ARE) small molecule agonists: luciferase reporter gene qHTS assay in human keratinocytes (AID 1919969); further: nearly all actives have a fitted effect of over 35% in size; further: potency means the concentration at half of the fitted maximal effect
[3] = target: Gonadotropin-releasing hormone receptor (Homo sapiens) (UniProt P30968); experiment: Human gonadotropin-releasing hormone receptor (GnRHR) small molecule agonists, calcium flux assay in GnRHR-HEK293 cells (AID 1920063); further: nearly all actives have a fitted effect of over 35% in size
Outline: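 We seeded human GnRHR-expressing HEK293 cells for 18 hours, loaded them with calcium dye for an hour at 37 C, added test compounds, and recorded fluorescence intensity kinetically for three minutes.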

[4] = target: KiSS-1 receptor (Homo sapiens) (UniProt Q969F8); experiment: Human kisspeptin (KISS1R) small molecule agonists, calcium flux assay in KISS1R-HEK293 cells (AID 1920064; active means well fitted curve in the direction sought with a large enough effect in the repeat runs; an effect the other way counts as inactive or inconclusive)
Outline: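 Kinetic calcium assay, 1 s sampling over 3 min at Ex/Em 480/540, in HEK293 cells engineered with human KISS1R; compounds delivered in DMSO after 1 h dye loading.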

[5] = G protein-coupled receptor (GPCR) small molecule agonists, calcium flux assay: HEK293 wild type cell line counter screen (AID 1920065)
Outline: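 Calcium-sensitive dye, loaded 1 h at 37 C into cells cultured 18 h, reports compound-evoked calcium release as fluorescence (Ex/Em 480/540), measured over 3 min. Agonist mode; 15-point titrations, triplicate.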

[6] = p53 small molecule agonists, cell-based qHTS assay with human liver microsomes (AID 1963577);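 further: p53 response element beta-lactamase reporter cells with liver microsomes plus NADPH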
Outline: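 HLM-supplemented p53RE-bla reporter assay: 16 h compound exposure at 37 C, microsomes and NADPH each 0.5 mg/mL final, read by fluorescence intensity.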

[7] = p53 small molecule agonists, cell-based qHTS assay with rat liver microsomes (AID 1963578)
Outline: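 Quantitative HTS of the Tox21 10K library: p53RE-bla cells, rat liver microsomes plus NADPH at 0.5 mg/mL final each, 16 h at 37 C, beta-lactamase fluorescence detection.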

[8] = p53 small molecule agonists, cell-based qHTS assay with human liver microsomes: qHTS cell viability counter screen (AID 1963579); further: nearly all actives have a fitted effect of over 45% in size
Outline: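 Viability of p53RE-bla cells is measured as CellTiter-Glo luminescence following a 16 h, 37 C incubation with compound, liver microsomes from human donors and NADPH.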

[9] = p53 small molecule agonists, cell-based qHTS assay with rat liver microsomes: qHTS cell viability counter screen (AID 1963580); further: nearly all actives have a fitted effect of over 45% in size
Outline: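 Intracellular ATP, by CellTiter-Glo luminescence, defines viability. HCT-116 p53RE-bla cells, 4,000 per well, were compound-treated in the presence of rat liver microsomes and NADPH for 16 h at 37 C.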

[10] = p53 small molecule agonists, cell-based qHTS assay: qHTS cell viability counter screen (AID 1963581); further: nearly all actives have a fitted effect of over 45% in size
Outline: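 Following 5 h attachment, HCT-116 p53RE-bla cells took up compound for 16 h at 37 C; the reporter was read with B/G FRET substrate (2 h RT), and viability then via CellTiter-Glo ATP luminescence.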

[11] = p53 small molecule agonists, cell-based qHTS assay (AID 1963582; active means well fitted activation curve with a large enough effect in the signal ratio in the repeat runs, not every such curve was filed as active; the % refers to the signal ratio)
Outline: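 In this cell-based concentration-response screen, a p53 response element drives beta-lactamase; cells received DMSO-borne compounds after 5 h culture and were incubated a further 16 h before FRET substrate development.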

[12] = target: 5-hydroxytryptamine receptor 2A (Homo sapiens) (UniProt P28223); experiment: 5-hydroxytryptamine receptor 2A (HTR2A) small molecule antagonists, cell-based qHTS assay (AID 1963586); further: nearly all actives have a fitted effect of over 45% in size; further: potency means the concentration at half of the fitted maximal effect
Outline: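 Antagonist-mode intracellular calcium assay: DOI (4 nM) added after 5 min compound pre-incubation at room temperature to dye-loaded HTR2A-CHO cells. Fluorescence followed for 3 min, sampled every second.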

[13] = target: 5-hydroxytryptamine receptor 2A (Homo sapiens) (UniProt P28223); experiment: 5-hydroxytryptamine receptor 2A (HTR2A) small molecule agonists, cell-based qHTS assay (AID 1963587); further: nearly all actives have a fitted effect of over 30% in size
Outline: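 Kinetic calcium-flux fluorescence (2 min, 1 sec intervals) after compound addition in agonist mode. HTR2A-CHO cells were cultured 18 h, then dye-loaded 1 h at 37 C.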

[14] = target: Muscarinic acetylcholine receptor M1 (Homo sapiens) (UniProt P11229); experiment: Cholinergic receptor muscarinic 1 (CHRM1) small molecule antagonists, cell-based qHTS assay (AID 1963588); further: nearly all actives have a fitted effect of over 40% in size
Outline: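 CHRM1-CHO calcium-flux assay, antagonist mode. Cells were seeded 18 h, dye-loaded 1 h at 37 C and given compound for 5 min at RT, then acetylcholine was added at 50nM. FDSS fluorescence was read 3 min; 15 concentrations, three runs.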

[15] = target: Muscarinic acetylcholine receptor M1 (Homo sapiens) (UniProt P11229); experiment: Cholinergic receptor muscarinic 1 (CHRM1) small molecule agonists, cell-based qHTS assay (AID 1963589); further: nearly all actives have a fitted effect of over 35% in size
Outline: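 Measures agonist-induced intracellular calcium rise. Stable human CHRM1 CHO line, 1 h dye load at 37 C, compounds from DMSO, kinetic fluorescence read.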

[16] = cAMP Responsive Elements (CRE) small molecule agonists, cell-based qHTS assay (AID 1963590)
Outline: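 A CRE-responsive beta-lactamase reporter in HEK 293T cells was used. Treatment ran 3 h at 37 C; detection used LiveBLAzer B/G FRET substrate for 2 h at room temperature.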

[17] = cAMP Responsive Elements (CRE) small molecule antagonists, cell-based qHTS assay (AID 1963591; active means well fitted inhibition curve with a large enough effect in the signal ratio in the repeat runs, not every such curve was filed as active; the % refers to the signal ratio)
Outline: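 HEK293T cells carrying a CRE-driven beta-lactamase reporter receive compound and NKH477 (0.25 uM final) for 3 h. Fluorescence from LiveBLAzer B/G FRET substrate is read after 2 h at room temperature.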

[18] = target: Beta-2 adrenergic receptor (Homo sapiens) (UniProt P07550); experiment: Adrenergic beta2 receptor (ADRB2) small molecule antagonists, cell-based qHTS assay (AID 1963592); further: series mostly up to about 92 µM; nearly all actives have a fitted effect of over 50% in size
Outline: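 Cells (CHO, stable ADRB2 overexpression) incubated 18-20hr at 37C; compounds added from DMSO; agonist mix (1nM isoproterenol, 100uM IBMX, 25uM Ro-20-1724) added; 0.5hr RT; d2-cAMP and anti-cAMP-cryptate added; 1hr RT; 665/615 nm read.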

[19] = target: Beta-2 adrenergic receptor (Homo sapiens) (UniProt P07550); experiment: Adrenergic beta2 receptor (ADRB2) small molecule agonists, cell-based qHTS assay (AID 1963593);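 further: CHO cells stably overexpressing human ADRB2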
Outline: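 CHO cells stably over-expressing ADRB2 were plated overnight at 37C, then dosed with compounds plus a stimulation mix containing 100uM IBMX and 25uM Ro-20-1724 for 0.5hr at room temperature. cAMP was measured by HTRF competition, 1hr.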

[20] = target: D(2) dopamine receptor (Homo sapiens) (UniProt P14416); experiment: Dopamine D2 receptor (DRD2) small molecule agonists, cell-based qHTS assay (AID 1963594); further: nearly all actives have a fitted effect of over 35% in size
Outline: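 cAMP accumulation in DRD2-HEK293 cells measured by HTRF after 1 h detection; compounds added 10 min before NKH477 (200nM […]) forskolin-analogue stimulation, 30 min at room temperature, with Ro20-1724 present at 0.1 mM final.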

Muscarinic acetylcholine receptor M1 (Homo sapiens), sequence (P11229 whole entry, looked up): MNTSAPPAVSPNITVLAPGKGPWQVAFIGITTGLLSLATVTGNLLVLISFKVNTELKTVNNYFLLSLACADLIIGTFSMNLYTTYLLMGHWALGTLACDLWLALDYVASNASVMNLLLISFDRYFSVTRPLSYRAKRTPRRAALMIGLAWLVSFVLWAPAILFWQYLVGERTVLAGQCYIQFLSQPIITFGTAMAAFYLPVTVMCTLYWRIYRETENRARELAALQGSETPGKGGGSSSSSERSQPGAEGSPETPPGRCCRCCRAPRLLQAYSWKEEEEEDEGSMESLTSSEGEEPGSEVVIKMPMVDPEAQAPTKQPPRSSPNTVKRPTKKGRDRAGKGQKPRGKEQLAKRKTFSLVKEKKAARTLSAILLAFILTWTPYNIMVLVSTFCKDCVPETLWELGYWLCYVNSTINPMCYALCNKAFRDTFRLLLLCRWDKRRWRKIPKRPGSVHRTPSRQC
D(2) dopamine receptor (Homo sapiens), sequence (P14416 whole entry, looked up): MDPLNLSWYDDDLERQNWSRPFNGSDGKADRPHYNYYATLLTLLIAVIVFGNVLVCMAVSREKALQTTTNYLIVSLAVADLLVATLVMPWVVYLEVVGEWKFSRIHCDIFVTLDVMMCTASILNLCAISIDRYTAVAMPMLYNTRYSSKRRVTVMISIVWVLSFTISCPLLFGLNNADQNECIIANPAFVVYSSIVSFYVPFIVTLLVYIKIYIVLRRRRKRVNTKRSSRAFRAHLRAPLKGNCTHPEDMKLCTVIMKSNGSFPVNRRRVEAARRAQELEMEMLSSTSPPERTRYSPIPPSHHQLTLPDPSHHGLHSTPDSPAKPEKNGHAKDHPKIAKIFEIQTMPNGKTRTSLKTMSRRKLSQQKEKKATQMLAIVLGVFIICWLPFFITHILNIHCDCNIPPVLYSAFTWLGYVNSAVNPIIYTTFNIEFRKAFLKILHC
Beta-2 adrenergic receptor (Homo sapiens), sequence (P07550 whole entry, looked up): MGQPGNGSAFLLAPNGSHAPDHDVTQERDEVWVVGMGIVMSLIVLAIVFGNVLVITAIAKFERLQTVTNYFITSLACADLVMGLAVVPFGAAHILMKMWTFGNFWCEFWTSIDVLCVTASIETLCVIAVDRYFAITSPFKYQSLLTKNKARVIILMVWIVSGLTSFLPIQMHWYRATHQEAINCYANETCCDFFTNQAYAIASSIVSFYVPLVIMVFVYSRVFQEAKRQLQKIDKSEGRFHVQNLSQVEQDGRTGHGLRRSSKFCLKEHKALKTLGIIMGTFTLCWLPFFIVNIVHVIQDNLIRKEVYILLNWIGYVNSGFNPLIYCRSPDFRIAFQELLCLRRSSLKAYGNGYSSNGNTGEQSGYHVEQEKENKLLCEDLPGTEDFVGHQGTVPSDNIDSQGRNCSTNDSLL
Gonadotropin-releasing hormone receptor (Homo sapiens), sequence (P30968 whole entry, looked up): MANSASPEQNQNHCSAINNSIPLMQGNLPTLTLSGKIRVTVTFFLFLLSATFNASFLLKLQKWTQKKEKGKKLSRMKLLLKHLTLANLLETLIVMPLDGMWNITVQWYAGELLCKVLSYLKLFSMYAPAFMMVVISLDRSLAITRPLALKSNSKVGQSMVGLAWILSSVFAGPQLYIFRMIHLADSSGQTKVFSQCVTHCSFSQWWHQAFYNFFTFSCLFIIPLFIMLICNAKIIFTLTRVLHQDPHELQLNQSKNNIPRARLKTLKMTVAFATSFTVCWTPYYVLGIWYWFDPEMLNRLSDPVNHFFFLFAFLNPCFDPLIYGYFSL
5-hydroxytryptamine receptor 2A (Homo sapiens), sequence (P28223 whole entry, looked up): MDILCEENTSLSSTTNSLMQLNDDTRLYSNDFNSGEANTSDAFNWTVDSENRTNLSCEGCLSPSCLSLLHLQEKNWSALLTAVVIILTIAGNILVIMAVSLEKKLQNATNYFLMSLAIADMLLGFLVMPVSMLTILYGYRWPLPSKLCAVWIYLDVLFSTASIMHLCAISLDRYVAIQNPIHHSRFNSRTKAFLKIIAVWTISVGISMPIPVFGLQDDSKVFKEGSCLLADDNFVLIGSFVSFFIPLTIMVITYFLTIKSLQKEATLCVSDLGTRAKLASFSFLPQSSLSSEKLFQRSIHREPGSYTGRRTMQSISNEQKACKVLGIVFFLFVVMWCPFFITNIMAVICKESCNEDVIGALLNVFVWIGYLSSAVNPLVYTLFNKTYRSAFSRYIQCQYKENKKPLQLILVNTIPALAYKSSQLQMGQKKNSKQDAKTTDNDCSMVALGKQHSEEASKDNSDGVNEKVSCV
KiSS-1 receptor (Homo sapiens), sequence (Q969F8 whole entry, looked up): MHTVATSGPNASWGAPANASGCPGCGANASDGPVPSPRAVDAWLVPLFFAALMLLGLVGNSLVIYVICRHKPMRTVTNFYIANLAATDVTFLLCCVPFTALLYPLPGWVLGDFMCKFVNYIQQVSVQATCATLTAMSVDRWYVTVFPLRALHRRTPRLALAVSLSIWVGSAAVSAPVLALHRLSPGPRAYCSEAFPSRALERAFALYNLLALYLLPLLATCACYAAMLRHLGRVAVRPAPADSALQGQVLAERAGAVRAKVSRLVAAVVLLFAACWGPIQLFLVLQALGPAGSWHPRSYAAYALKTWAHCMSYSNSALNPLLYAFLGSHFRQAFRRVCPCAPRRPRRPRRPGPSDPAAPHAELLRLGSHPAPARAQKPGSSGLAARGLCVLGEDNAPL

Row | SMILES | Potency [1] | Potency [2] | Potency [3] | Potency [4] | Potency [5] | Potency [6] | Potency [7] | Potency [8] | Potency [9] | Potency [10] | Potency [11] | Potency [12] | Potency [13] | Potency [14] | Potency [15] | Potency [16] | Potency [17] | Potency [18] | Potency [19] | Potency [20]
1 | OCc1c2ccccc2cc2ccccc12 | inactive | inactive | inactive | inactive | inactive | inactive | inactive | inactive | inactive | inactive | inactive | inactive | inactive | inactive | inactive | inactive | inactive | inactive | inactive | inactive
2 | c1ccc(CNCc2ccccc2)cc1 | inactive | inactive | inactive | inactive | inactive | inactive | inactive | inactive | inactive | inactive | inactive | 8.4 µM (active) | inactive | inactive | inactive | inactive | inactive | inactive | inactive | inactive
3 | CCC(C)C(=O)OCCc1ccccc1 (stereo not given) | inactive | inactive | inactive | inactive | inactive | inactive | inactive | inactive | inactive | inactive | inactive | inactive | inactive | inactive | inactive | inactive | inactive | inactive | inactive | inactive
4 | O=S(=O)(O)C(F)(F)F | inactive | inactive | inactive | inactive | inactive | inactive | inactive | inactive | inactive | inactive | inactive | inactive | inactive | inactive | inactive | inactive | inactive | inactive | inactive | inactive
5 | CC1CC(OC(=O)c2ccccc2O)CC(C)(C)C1 (stereo not given) | inactive | 61.1 µM (active) | inactive | inactive | inactive | inactive | inactive | inactive | inactive | inactive | inactive | inactive | inactive | inactive | inactive | inactive | inactive | inactive | inactive | inactive
6 | CC(CO)Oc1ccccc1 (stereo not given) | inactive | inactive | inactive | inactive | inactive | inactive | inactive | inactive | inactive | inactive | inactive | inactive | inactive | inactive | inactive | inactive | inactive | inactive | inactive | inactive
7 | CC(C)C1CCC(O)CC1 (stereo not given) | inactive | inactive | inactive | inactive | inactive | inactive | inactive | inactive | inactive | inactive | inactive | inactive | inactive | inactive | inactive | inactive | inactive | inactive | inactive | inactive
8 | C/C(=C1\CCOC(=O)S1)N(C=O)Cc1cnc(C)nc1N | inactive | inactive | inactive | inactive | inactive | inactive | inactive | inactive | inactive | inactive | inactive | inactive | inactive | inactive | inactive | inactive | inactive | inactive | inactive | inactive
9 | CCCCC(O)/C=C(C)/C=C/C=C/C(=O)N1CCCC1=O (stereo not given) | inactive | inactive | inactive | inactive | inactive | inactive | inactive | inactive | inactive | inactive | inactive | inactive | inactive | inactive | inactive | inactive | inactive | inactive | inactive | inactive
10 | CCC(OCCCOC)OC(C)=O (stereo not given) | inactive | inactive | inactive | inactive | inactive | inactive | inactive | inactive | inactive | inactive | inactive | inactive | inactive | inactive | inactive | inactive | inactive | inactive | inactive | inactive
11 | CCCCOC(O)CC (stereo not given) | inactive | inactive | inactive | inactive | inactive | inactive | inactive | inactive | inactive | inactive | inactive | inactive | inactive | inactive | inactive | inactive | inactive | inactive | inactive | inactive
12 | O=C1NC(c2ccccc2)(c2ccccc2)C(=O)N1COP(=O)(O)O | inactive | inactive | inactive | inactive | inactive | inactive | inactive | inactive | inactive | inactive | inactive | inactive | inactive | inactive | inactive | inactive | inactive | inactive | inactive | inactive
13 | CC(C)(C)CC(C)(C)c1ccc(O)c(-n2nc3ccccc3n2)c1 | 48.6 µM (active) | inactive | inactive | inactive | inactive | inactive | inactive | inactive | inactive | inactive | inactive | inactive | inactive | inactive | inactive | inactive | inactive | inactive | inactive | inactive
